PP5 primary = blocks human protein phosphatase 5 activity | P53041 | purified PP5c, OMFP substrate fluorescence | inhibition, % at 6.7 µM | 320,000 compounds, 0.18% hits | AID 1987;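 active means inhibition above the campaign's mean inhibition across all tested compounds plus 3 SD, cut at about 9.5% in these data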
Target sequence (P53041 whole entry, looked up): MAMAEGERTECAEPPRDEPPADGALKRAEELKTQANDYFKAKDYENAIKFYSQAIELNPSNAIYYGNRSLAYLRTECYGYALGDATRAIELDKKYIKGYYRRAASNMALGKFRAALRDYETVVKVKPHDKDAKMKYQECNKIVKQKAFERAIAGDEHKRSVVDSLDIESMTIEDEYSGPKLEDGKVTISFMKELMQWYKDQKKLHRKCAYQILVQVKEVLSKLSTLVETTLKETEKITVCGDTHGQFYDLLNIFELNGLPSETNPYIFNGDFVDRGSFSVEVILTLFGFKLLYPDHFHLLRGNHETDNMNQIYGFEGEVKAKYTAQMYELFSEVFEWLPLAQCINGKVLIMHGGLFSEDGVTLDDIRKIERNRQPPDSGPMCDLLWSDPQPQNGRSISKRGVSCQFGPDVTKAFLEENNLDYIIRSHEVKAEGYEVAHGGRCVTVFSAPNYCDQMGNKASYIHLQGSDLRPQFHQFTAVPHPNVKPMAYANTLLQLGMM
PP1 counter = PP1-alpha (human) inhibition in PP5 counter-screen | P62136 | purified PP1alpha, OMFP fluorescence | inhibition, % at 6.7 µM | 320,000 compounds, 0.9% hits | AID 2235;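 active means inhibition above the mean inhibition of all tested compounds plus 3 SD, computed separately for each screening campaign, cut at about 15% in these data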
proKLK7 act = activators of human kallikrein-7 zymogen; P49862; purified proKLK7, EDANS-DABCYL substrate fluorescence; 100% is mature enzyme control, 0% vehicle; activation, % at 7 µM; 370,000 compounds, 0.9% hits; AID 652039;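 active means activation above the mean of all tested compounds plus 3 SD, computed per campaign excluding outliers beyond control limits, cut at about 13% in these data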
Target sequence (P49862 whole entry, looked up): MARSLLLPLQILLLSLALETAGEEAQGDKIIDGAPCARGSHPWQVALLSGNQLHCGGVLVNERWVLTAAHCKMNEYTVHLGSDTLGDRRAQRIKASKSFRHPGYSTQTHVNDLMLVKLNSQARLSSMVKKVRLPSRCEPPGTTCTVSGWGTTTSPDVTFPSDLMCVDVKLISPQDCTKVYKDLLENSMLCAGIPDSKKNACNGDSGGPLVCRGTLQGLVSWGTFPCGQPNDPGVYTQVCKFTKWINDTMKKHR
NR1D1 modulator = Rev-erb alpha (human) modulation; 370,000 compounds, 0.79% hits; P20393; Rev-erbα–FITC-DNA binding, fluorescence polarization, 90 min; activity, % at 10 µM;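 active means activity above about 14%, limit read from the data; passing the limit was not always enough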
PG9 Ab binder = binds the HIV-1 gp120 antibody PG9 | TR-FRET gp120-PG9 antibody binding | inhibition, % at 6.7 µM | 360,000 compounds, 0.43% hits | AID 624416; in the data active means inhibition above about 8.5%
GASC-1 inh = inhibitors of human GASC-1 (JMJD2C) demethylase. GST-JMJD2C(1-420) H3K9me3 demethylation, DELFIA europium. inhibition, % at 2.35 µM. 330,000 compounds, 0.069% hits;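 active means more than half of a compound's replicate wells show inhibition beyond 50%, single wells judged on their own value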;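 further: signal counts dimethyl H3K9 product captured on neutravidin plate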
Of the large screens only hits and unclear results are named; the others gave an inactive call. Sampled rows, rich in hits. Any-hit rate of the full collection: about 2.8%.

COc1ccc(/C=C/C(=O)NC(=S)NNC(=O)Cc2cccs2)cc1	PP1 counter 20
O=C(Cn1ncc2c3ccccc3n(Cc3ccc(Cl)cc3)c2c1=O)NCCCN1CCCC1=O	none
COc1ccc(-c2nc(SCc3ccccc3)n(S(C)(=O)=O)n2)cc1	PP5 primary 11
O=c1oc(-c2ccccc2)cc(Cl)c1Cl	proKLK7 act 347
O=c1cc(-c2ccccc2)[nH]n1-c1ccc([N+](=O)[O-])cc1	PP1 counter 16 (no result: proKLK7 act, PG9 Ab binder)
CCOC(=O)c1cnc(SCC(=O)N2CCN(c3ccccc3)CC2)nc1N	none
CN1CC(O)([C@H](Cc2ccccc2)NC(=O)OC(C)(C)C)OCC1C(=O)NCc1cccc2ccccc12 (stereo partly drawn)	none (no result: PP5 primary, PP1 counter, proKLK7 act, PG9 Ab binder, GASC-1 inh)
C=CCN(c1ccccc1)S(=O)(=O)c1cccc(C(=O)Nc2nc3ccccc3[nH]2)c1	PP1 counter 17
Cc1cccc(NC(=O)CN2C(=O)S/C(=C\c3cc(C)n(C)c3C)C2=O)c1	PP1 counter 16
Cc1ccccc1Cn1c2ccccc2c2cnn(CC(=O)NCc3ccccn3)c(=O)c21	none
OC(COc1ccc2ccccc2c1Br)Cn1cnc(-c2ccccc2)c1 (stereo not drawn)	GASC-1 inh 61
COCCN(C(=O)C1CC(=O)N(Cc2ccccc2)C1)c1nc(-c2ccc([N+](=O)[O-])cc2)cs1 (stereo not drawn)	PP1 counter 17
CCCCC1=CC2=C(c3ccco3)C(=O)C(C)(OC(=O)c3ccc(OC)cc3)C(=O)C2=CN1CCCN(CC)CC (stereo not drawn)	none
COc1ccc(-c2c(C(F)(F)F)oc3c(CN4CCN(C)CC4)c(O)ccc3c2=O)cc1	none
O=C(N[C@@H](Cc1cccnc1)C(=O)N1CCC[C@H]1C(=O)NCCc1ccccc1Cl)C1CC1	none (no result: PP5 primary, PP1 counter, GASC-1 inh)
COC(=O)CCCC1=CC2=CC(=O)C(C)(OC(=O)c3cccs3)C(=O)C2=CN1Cc1ccc2c(c1)OCO2 (stereo not drawn)	PP1 counter 18
O=C(NCc1ccccc1Cl)C1CCN(C(=O)c2ccco2)CC1	GASC-1 inh 58 (no result: proKLK7 act, NR1D1 modulator, PG9 Ab binder)
COC(=O)[C@]12C[C@H](CC(=O)N3CCN(C(=O)C4CC4)CC3)C(=O)N(Cc3ccc4c(c3)OCO4)C1=C[C@H](C(C)C)O[C@@H]2C1CC1	none (no result: PP5 primary, PP1 counter, PG9 Ab binder, GASC-1 inh)
C[C@@H]1CN(c2ccc(N3CCN(C(=O)OC(C)(C)C)C[C@@H]3C)cc2C#N)C[C@H](C)O1	none (no result: PP5 primary, PP1 counter, GASC-1 inh)
CCOC(=O)[C@]12CCCCC/C=C\1N(Cc1ccc(OC)cc1)C(=O)[C@H]2CC(=O)NCC12CC3CC(CC(C3)C1)C2	none (no result: PP5 primary, PP1 counter, PG9 Ab binder, GASC-1 inh)
O=C(NCCc1ccccc1)C1CCC(CNS(=O)(=O)c2ccccc2)CC1 (stereo not drawn)	PP1 counter 16
Cc1cc(C)nc(NCc2ccc(Cl)cc2)n1	GASC-1 inh 68
C[C@H]1[C@@H](NC(=O)c2cccc(N(C)C)c2)CC[C@@]23CCCN2C(=O)CCC[C@@H]13	none (no result: PP5 primary, PP1 counter, proKLK7 act, PG9 Ab binder, GASC-1 inh)
CCCC(=O)Nc1nn(C)c2nc3cc(C)ccc3cc12	none (no result: proKLK7 act, NR1D1 modulator, PG9 Ab binder)
c1cc2c(cc1C1CCCCC1)c1c3n2CCN=C3CCC1	none
Cc1oc2c(CN(C)C)c(O)ccc2c(=O)c1-c1cscn1	proKLK7 act 20
O=C(OC1C(OC(=O)c2cccnc2)C(OC(=O)c2cccnc2)C(OC(=O)c2cccnc2)C(OC(=O)c2cccnc2)C1OC(=O)c1cccnc1)c1cccnc1 (stereo not drawn)	none (no result: PP5 primary, PP1 counter, proKLK7 act, PG9 Ab binder, GASC-1 inh)
COC(=O)C1=C(C)N(CCc2cc(OC)c(OC)c(OC)c2)C(=O)N[C@H]1c1cccs1	GASC-1 inh 56 (no result: proKLK7 act, NR1D1 modulator, PG9 Ab binder)
C#CCOCCOCCOCCNc1nc(N2CCN(C(=O)CCCCCCCCCCNC(=O)[C@H](CCCCN)n3cc(C[C@@H](C)CC)nn3)CC2)nc(N2CCN(C(=O)CCCCCCCCCCNC(=O)[C@H](CCCCN)n3cc(C[C@@H](C)CC)nn3)CC2)n1	PP1 counter 55 (no result: proKLK7 act, NR1D1 modulator, PG9 Ab binder)
Cc1ccc(-c2cc(C(=O)NC3=NCCS3)c3cc(Br)ccc3n2)o1	PP1 counter 19 (no result: proKLK7 act, NR1D1 modulator, PG9 Ab binder)
Fc1ccc(-c2ccnc3nc(-n4cccc4)nn23)cc1	none
CC(C)CNC(=O)CN1c2cccc3cccc(c23)S1(=O)=O	none
Cc1ccc(C2=CN(Cc3ccccc3)CCC2=O)cc1	none (no result: PP5 primary, PP1 counter, GASC-1 inh)
Cc1cc(Nc2cccc(Cl)c2)nc(NCc2ccccc2)n1	PP1 counter 16
O=C(NCc1ccccc1)OCCN1C(=O)CCC12CCCCC2	none (no result: PP5 primary, PP1 counter, PG9 Ab binder, GASC-1 inh)
CCCCc1cc(=O)oc2c(C)c(OCC(=O)N3C[C@H]4C[C@@H](C3)c3cccc(=O)n3C4)ccc12	PP1 counter 17
C#CCOCCOCCOCCNc1nc(N2CCN(C(=O)CCCCCCCCCCNC(=O)[C@H](CO)n3cc(CCCSC)nn3)CC2)nc(N2CCN(C(=O)CCCCCCCCCCNC(=O)[C@H](CCCCN)n3cc(C[C@@H](C)CC)nn3)CC2)n1	PP1 counter 51 (no result: proKLK7 act, NR1D1 modulator, PG9 Ab binder)
COc1cc(C(C(=O)NC2CCCCC2)N(Cc2cccs2)C(=O)Cc2c[nH]c3ccccc23)cc(OC)c1OC (stereo not drawn)	GASC-1 inh 52
Cn1c(NC(=O)c2ccccc2)nc(Cc2ccccc2)c1Cc1ccccc1	none (no result: PP5 primary, PP1 counter, PG9 Ab binder, GASC-1 inh)
Cc1ccc(C)n1-c1ccc(C(=O)/C=C/N(C)C)cc1	PP1 counter 16
Cc1cc(SC(C)C(=O)O)nc2ccccc12 (stereo not drawn)	none
Cc1cc(C)c2c(CCl)cc(=O)oc2c1	none
CC1CCN(S(=O)(=O)c2ccc3[nH]c(=O)[nH]c3c2)CC1	GASC-1 inh 58
COc1ccccc1CCn1cnc(-c2ccc(OC)c(OC)c2)c1CC(C)C	none (no result: PP5 primary, PP1 counter, GASC-1 inh)
N#Cc1cc2ccccc2nc1SCc1cccnc1	none
CSc1cccc(NC(=O)c2nnn(CC(=O)Nc3cc(C)cc(C)c3)c2N)c1	PP1 counter 16
C#CCOCCOCCOCCNc1nc(N2CCN(C(=O)CCCCCCCCCCNC(=O)[C@H]([C@@H](C)CC)n3cc(CCCCN=C(N)N)nn3)CC2)nc(N2CCN(C(=O)CCCCCCCCCCNC(=O)[C@H](CCCCN)n3cc(C[C@@H](C)CC)nn3)CC2)n1	PP1 counter 71 (no result: proKLK7 act, NR1D1 modulator, PG9 Ab binder)

High-throughput results from PubChem BioAssay.
